# Rows were chosen to be rich in hits. Some 2.9% of all compounds tested hit in one or more screens of this group.
# KKLEB cytotox: CF airway cell cytotoxicity counter-screen | KKLEB CF airway cells viability, ATPlite luminescence, overnight; stronger effect = lower value; cells stimulated with P. aeruginosa culture filtrate | activity change (cytotoxicity), % at 5 µM | 0.36% of 360,000 active;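 active means corrected activity change at or below -50% at 5 µM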
# CF NFkB inh: inhibitors of cystic fibrosis induced NF-kB; KKLEB NF-kB-GFP reporter, PAF-induced, GFP fluorescence overnight; inhibition, % at 5 µM; 0.86% of 360,000 active; AID 588850;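 active means at least 50% inhibition at 5 µM, scaled per plate between neutral and stimulator controls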;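 further: PAF is a Pseudomonas aeruginosa culture filtrate used as stimulus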
# Peg3 promoter: reduces Peg3 promoter-driven luciferase expression in HeLa | HeLa PEG-Prom luciferase reporter, luminescence, overnight | inhibition, % at 20 µM | AID 588405 | 1.7% of 360,000 active;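 active means inhibition of at least 50% at 20 µM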
# HIF-2a inh: inhibitors of HIF-2a. AID 624352. 0.72% of 360,000 active. inhibition, % at 18.8 µM. 786-0 RCC cells HIF-2a reporter, luciferase luminescence, overnight;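 active means inhibition of the luminescence signal of 40% or more relative to plate controls, in a single-dose primary screen at 18.75 µM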
# LMP1 NFkB inh: Epstein-Barr LMP1 NF-kappaB reporter inhibition; LMP1-induced NF-kappaB luciferase reporter cells, luminescence; AID 504558; 0.69% of 350,000 active; inhibition, % at 12.5 µM; in the data active means inhibition above about 41%; inconclusive means no clear call, values can overlap the other calls
# Shn3 inh set2: inhibitors of Schnurri-3 3'UTR reporter in osteoblasts; Clone20 osteoblast Shn3 3'UTR firefly luciferase, 24 h; inhibition, % at 12.5 µM; 0.52% of 360,000 active; AID 588674;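 active means mean inhibition of at least 75% with every replicate also reaching 75%; inconclusive means mean inhibition at least 75% but some replicate below; inactive means mean inhibition below 75%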
# Mdm2 MdmX conf: Mdm2/MdmX (human) interaction inhibition, confirmed | 99% of 740 active | inhibition, % at 8 µM | SaOS-2 split-luciferase Mdm2/MdmX complementation, luminescence | shares compounds with HIF-2a inh;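 active means mean inhibition of the luminescence signal across two replicates at or above 26 percent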
# Target sequence (O15151 whole entry, looked up): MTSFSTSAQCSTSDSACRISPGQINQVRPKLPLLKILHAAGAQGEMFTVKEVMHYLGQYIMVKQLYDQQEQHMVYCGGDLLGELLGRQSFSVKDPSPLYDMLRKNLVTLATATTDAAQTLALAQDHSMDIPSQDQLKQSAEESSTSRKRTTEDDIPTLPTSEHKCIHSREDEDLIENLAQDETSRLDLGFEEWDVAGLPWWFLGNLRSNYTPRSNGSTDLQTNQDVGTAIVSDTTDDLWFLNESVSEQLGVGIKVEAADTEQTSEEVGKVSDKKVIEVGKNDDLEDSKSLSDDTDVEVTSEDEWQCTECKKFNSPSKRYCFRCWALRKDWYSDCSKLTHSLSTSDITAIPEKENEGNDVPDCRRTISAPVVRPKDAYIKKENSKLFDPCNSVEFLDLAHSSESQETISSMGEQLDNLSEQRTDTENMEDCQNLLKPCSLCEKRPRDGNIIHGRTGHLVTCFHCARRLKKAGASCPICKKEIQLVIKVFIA
# Target sequence (Q00987 whole entry, looked up): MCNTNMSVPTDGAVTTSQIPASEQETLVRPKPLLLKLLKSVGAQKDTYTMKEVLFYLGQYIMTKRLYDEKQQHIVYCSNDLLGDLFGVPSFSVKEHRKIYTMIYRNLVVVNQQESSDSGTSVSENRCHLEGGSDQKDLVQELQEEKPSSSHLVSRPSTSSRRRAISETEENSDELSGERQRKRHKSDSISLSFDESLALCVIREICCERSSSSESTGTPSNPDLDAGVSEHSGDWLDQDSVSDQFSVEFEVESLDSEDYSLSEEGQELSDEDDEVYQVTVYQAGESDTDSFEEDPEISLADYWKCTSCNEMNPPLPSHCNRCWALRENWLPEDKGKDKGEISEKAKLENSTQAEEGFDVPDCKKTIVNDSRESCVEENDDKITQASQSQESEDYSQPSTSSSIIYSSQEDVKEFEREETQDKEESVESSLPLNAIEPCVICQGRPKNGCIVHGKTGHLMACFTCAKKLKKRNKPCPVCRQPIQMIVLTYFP
# HIF-2a inh conf: HIF-2a inhibition, single concentration confirmation | shares compounds with HIF-2a inh | 786-0 RCC cells, HIF-2a luciferase reporter luminescence, overnight | inhibition, % at 18.8 µM | 56% of 1,800 active;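 active means mean inhibition across four replicates of at least 40 percent at the single tested concentration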
# HIF-1a cs: inhibits HIF-1a reporter, a counter-screen for HIF-2a inhibitors. shares compounds with HIF-2a inh. 72% of 1,800 active. inhibition, % at 18.8 µM. MiaPaCa-2 HIF-1a luciferase reporter, desferoxamine, overnight;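 active means mean inhibition of the reporter signal across four replicates at the single tested dose of 50% or more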
# Hits are given with their value; n = inactive; u = inconclusive; x = not tested or not shown.
SMILES,KKLEB cytotox,CF NFkB inh,Peg3 promoter,HIF-2a inh,LMP1 NFkB inh,Shn3 inh set2,HIF-2a inh conf,HIF-1a cs,others
N#Cc1ccc(/C=C/C(=O)c2ccccc2)cc1,n,n,98,87,n,n,n,65,
Cc1cc(C)c(C#N)c(Sc2nc(C)c([N+](=O)[O-])c(C)c2C#N)n1,n,n,98,90,x,n,n,n,
CC(=O)Nc1ccc(Br)c2ccccc12,n,n,n,n,n,n,x,x,
Cc1ccc(NC(=O)c2ccc([N+](=O)[O-])o2)cc1S(=O)(=O)N1CCOCC1,n,56,102,55,n,n,n,80,
Cc1ccccc1-c1nnc(NC(=O)c2ccc(N3C(=O)CCC3=O)cc2)s1,n,n,n,n,n,n,x,x,
COC(=O)/C(=C\c1ccc(O)cc1)c1nc2ccccc2[nH]1,n,n,n,n,n,n,x,x,
N#Cc1ccccc1COc1ccc(/C=C/C(=O)O)cc1,n,n,n,87,n,n,89,56,
COc1cccc(NC(=O)c2cc3c(=O)n4ccccc4nc3n(CC(C)C)c2=N)c1,n,n,n,n,n,n,x,x,Mdm2 MdmX conf=36
N#CCSc1nc2cc(C(=O)N3CCCC3)ccc2c(=O)n1Cc1ccccc1,n,n,n,n,n,n,x,x,
O=C(Nc1ccc(Br)cn1)c1cccc(-c2cc3ccccc3oc2=O)c1,n,n,n,n,n,n,x,x,
CCOc1ccc2nc(N(CCCN(C)C)C(=O)c3ccc4c(c3)CCCC4)sc2c1,n,n,n,n,n,n,x,x,
CC(=O)C(=Cc1ccc(Cl)cc1)C(=O)c1ccccc1,n,n,99,91,x,n,92,105,
CC(=O)OCCNc1cc(Sc2nc3ccccc3[nH]2)c2nonc2c1[N+](=O)[O-],n,63,113,95,n,98,78,71,
Cc1c(NC(=O)c2cc(-c3ccccc3)nc3ccccc23)c(=O)n(-c2ccccc2)n1C,n,n,n,n,n,n,x,x,
O=C(NCC1(N2CCCCC2)CCCCC1)C1CC(=O)N(c2ccc3c(c2)OCCO3)C1 (stereo unspecified),n,n,n,n,n,n,x,x,
CN(CCOc1ccc(Cl)cc1)C(=O)c1cc(S(=O)(=O)N2CCOCC2)ccc1N1CCCC1,n,n,n,n,n,n,x,x,
O=C(Nc1cccc(S(=O)(=O)N2CCCCC2)c1)c1ccc([N+](=O)[O-])o1,n,88,53,64,n,n,n,104,
CCOC(=O)C1CCN(Cc2ccc(F)cc2F)CC1,n,n,n,n,n,n,x,x,
CC(/C=C\c1ccccc1)=C/C(=O)O,n,n,n,n,n,n,x,x,
CC(=O)c1cc(F)ccc1OCC(=O)N1CCN(c2ccc(F)cc2)CC1,n,n,n,n,n,n,x,x,
CCOC(=O)/C(=C\c1cccnc1)C(=O)c1cc(C(C)=O)c(Nc2ccccc2)s1,n,95,119,96,n,98,x,x,Mdm2 MdmX conf=103
CCCCc1nc2cc(C(=O)N3CCC(OCCOC)CC3)ccc2o1,n,n,n,n,n,n,x,x,
Cc1cc(NC(=O)c2ccc([N+](=O)[O-])o2)ccc1NC(=O)c1ccco1,n,73,100,47,n,n,n,96,
Cn1cc(CN2CCC(C(=O)NC(c3ccc(F)cc3)c3ccc4ccccc4n3)CC2)c2ccccc21 (stereo unspecified),n,n,101.0,91.6,x,n,n,106.3,
O=C(OCC(=O)c1c[nH]c2ccccc12)c1cc(S(=O)(=O)N2CCOCC2)ccc1F,n,n,n,42,n,n,n,72,
SMILES,KKLEB cytotox,CF NFkB inh,Peg3 promoter,HIF-2a inh,LMP1 NFkB inh,Shn3 inh set2,HIF-2a inh conf,HIF-1a cs,others
COc1ccc(CNC(=O)[C@@H]2CC=C[C@@H]3CCN(Cc4ccc(Cl)c(Cl)c4)C(=O)[C@@H]32)cc1,n,n,n,n,n,n,x,x,
CCCNC(=O)c1nnsc1S(=O)(=O)c1ccc(Cl)cc1,n,89,101,79,u,92,69,57,Mdm2 MdmX conf=103
CCOC(=O)COc1cc(N)c(Cl)cc1Cl,n,n,n,n,n,n,x,x,
c1csc(C(c2nnnn2C2CCCC2)N2CCCC3(CCCCC3)C2)c1 (stereo unspecified),n,n,n,n,n,n,x,x,
CCCCc1ccc(NC(=O)N2CCNC(=O)C2CC(=O)Nc2ccsc2C(=O)OC)cc1 (stereo unspecified),n,n,n,n,n,n,x,x,
O=C(NCc1cccnc1)/C(=C/c1ccc(-c2cccc(Cl)c2)o1)S(=O)(=O)c1ccccc1,n,n,n,43,n,n,n,n,Mdm2 MdmX conf=103
COc1ccc(NS(=O)(=O)c2ccc(C(=O)N3CCC(C)CC3)cc2)cc1,n,n,n,n,n,n,x,x,
Cc1ccccc1CS(=O)(=O)c1nnc([C@H](CC(C)C)NC(=O)OC(C)(C)C)o1,n,n,96,69,n,u,n,n,
CCOc1ccc(-n2c(-c3ccc(Br)cc3)c[n+]3c2CCCCC3)cc1,n,n,n,n,n,n,x,x,
CCC(C(=O)Nc1cc(Cl)c(OC)cc1OC)c1ccccc1 (stereo unspecified),n,n,n,n,n,n,x,x,
Cc1ccc(S(=O)(=O)Nc2ccc(S(=O)(=O)NCC3CCCO3)cc2)cc1 (stereo unspecified),n,n,n,n,n,n,x,x,
COC(=O)C(=C/C(C)=C/c1cccnc1)C(=O)OC,n,n,60,43,n,n,n,n,
Cn1c(/C=C/c2ccc(Cl)cc2Cl)c([N+](=O)[O-])c(=O)n(C)c1=O,n,n,103,69,n,u,41,106,
O=c1[nH]c2ccc(Br)cc2c(=O)o1,n,n,n,44,n,n,45,n,
CC1CCC2(CC1)NC(=O)N(NC(=O)c1cc3ccccc3o1)C2=O (stereo unspecified),n,n,n,n,n,n,x,x,
CCNC(=O)C1(C)CCN(C(=O)c2ccccc2OC)C1 (stereo unspecified),n,n,n,n,x,n,x,x,
O=C(c1ccc(Br)cc1)C(CN1CCOCC1)c1ccccc1 (stereo unspecified),-64,62,n,70,n,96,n,n,
CCc1ccc2c(c1)/C(=C/C(=O)c1cccs1)C(=O)N2,n,n,n,75,n,n,61,103,
NC1=NC[C@H](CC2CCCCC2)N1CCc1cc(C(F)(F)F)cc(C(F)(F)F)c1,n,n,101,98,n,n,n,106,Mdm2 MdmX conf=100
CC1=C(CO)C(=O)OC([C@@H](C)C2CC[C@H]3C4C[C@H]5O[C@]56[C@@H](O)C=CC(=O)[C@]6(C)C4CC[C@]23C)C1 (stereo partly specified),n,84.6,109.4,94.2,82.9,97.9,97.1,107.0,
Cc1cc(NC(=O)c2ccccc2)c(Cl)cc1N,n,n,n,69,n,n,84,59,
Cc1cc(C)nc(SCC(=O)OCC(=O)Nc2ccccc2)n1,n,n,n,n,n,n,x,x,

# Screening results deposited in PubChem BioAssay by several laboratories.
